Laboratory results published in PubChem BioAssay (NCI).
Compounds without any hit were thinned out: in the full panel of roughly 79,000, 15% have a hit. Values without a mark were called inactive. The source made the active and inactive calls. Cut-off read from the data, not from the text of the source: active = growth inhibition above about 70%; inactive = the rest.

Key:
[1] = NCI Yeast Anticancer Drug Screen. Data for the rad50 strain (AID 155);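 note: 0% = growth of vehicle-only cultures of the same strain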; conditions: S. cerevisiae rad50 strain growth inhibition; at 50.0 µM; active compounds read high
Method in brief: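 Compounds were tested on a yeast strain with an engineered DNA damage repair alteration; the reported value is growth inhibition normalised to vehicle treatment.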

[2] = NCI Yeast Anticancer Drug Screen. Data for the mec2-1 strain (AID 157); conditions: S. cerevisiae mec2-1 strain, at 50.0 µM, active compounds read high
Method in brief: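 Cells of the genetically defined mec2-1 yeast strain are incubated with test compound. Inhibition of growth is calculated against vehicle-treated controls.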

[3] = NCI Yeast Anticancer Drug Screen. Data for the sgs1 mgt1 strain (AID 161);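 note: 0% = growth of cultures given vehicle only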; conditions: S. cerevisiae sgs1 mgt1 strain, at 50.0 µM, active compounds read high
Method in brief: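 Test agents were incubated with a DNA-repair-mutant yeast strain. Growth was then read and compared against vehicle-treated controls.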

[4] = NCI Yeast Anticancer Drug Screen. Data for the cln2 rad14 strain (AID 165);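 note: 0% = growth equal to vehicle treated cultures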; conditions: S. cerevisiae cln2 rad14 strain, at 50.0 µM, active compounds read high
Method in brief: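 The screen exposed genetically defined yeast (cln2 rad14) to test compounds and scored growth inhibition relative to vehicle-treated controls.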

[5] = NCI Yeast Anticancer Drug Screen. Data for the bub3 strain (AID 167); conditions: S. cerevisiae bub3 mutant strain, at 50.0 µM, active compounds read high
Method in brief: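 Growth of a checkpoint-deficient yeast mutant is measured after compound exposure. Values represent inhibition relative to vehicle.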

[6] = NCI Yeast Anticancer Drug Screen. Data for the mlh1 rad18 strain (AID 175); conditions: S. cerevisiae mlh1 rad18 strain growth inhibition; at 50.0 µM; active compounds read high
Method in brief: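 Compound-treated yeast growth, normalised to vehicle controls. Strain bears defined DNA repair mutations.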

Structure (SMILES)	growth inhibition [1]	growth inhibition [2]	growth inhibition [3]	growth inhibition [4]	growth inhibition [5]	growth inhibition [6]
COc1cc2c(c([N+](=O)[O-])c1)NC(=O)C(c1ccccc1)S2 (configuration not stated)	-15.9%	-12.3%	-3.45%	23.1%	15.9%	-3.95%
N#CC1CNCCC1=N (configuration not stated)	-5.75%	-3.2%	13.4%	-1.1%	-1.55%	-6.8%
Nc1c(OCc2ccccc2)cccc1C(=O)O	-7.1%	-9.5%	10.9%	-47.5%	-40.5%	-12.2%
BrC1CCC(Br)C(Br)CCC1Br (configuration not stated)	46.5%	54.9%	55.1%	31.8%	60%	70.4% (active)
CCOc1ccc(NC(=O)/C=C/c2ccco2)cc1	-12%	-8.75%	13.9%	22%	5.3%	3%
CN(C)CCCNc1cc[n+](C)c2cccc([N+](=O)[O-])c12	27.1%	15.4%	31.4%	20.4%	13.8%	27.3%
O=C(OCC1C2CCC(C2)C1c1ccccc1)c1ccc([N+](=O)[O-])cc1 (configuration not stated)	1.4%	8.5%	-2%	-22.7%	-2.75%	10.5%
Cc1ccc2c(c1)C(C1=CCCc3ccc(C)cc31)=CCC2	10.2%	-16.5%	9.05%	10.3%	8.2%	13.8%
C1C2CC3CC1CC(c1nn4c(C56CC7CC(CC(C7)C5)C6)nnc4s1)(C2)C3	-20.4%	-12.8%	-9.1%	11.2%	-12.4%	-17.9%
Cc1cccc(NC(=S)NC2CCCCC2)c1	2.75%	11.7%	-3.1%	12.7%	7%	9.4%
CCCC1OCC(C)(CC)CO1 (configuration not stated)	27.6%	-2.55%	-4.9%	12%	-9.65%	-9.05%
CCCCCc1c2nc(c(CCCCC)c3ccc([nH]3)c(CCCCC)c3ccc([nH]3)c(CCCCC)c3nc1C=C3)C=C2	0.1%	-11.8%	-10.3%	23.1%	-10.5%	-15.6%
CCC(CC)CC(=O)OC/C(=N\Nc1ccc([N+](=O)[O-])cc1[N+](=O)[O-])c1ccc(-c2ccccc2)cc1	-30.9%	0.15%	-2.85%	-33.8%	-12.2%	-7%
COC(=O)CCCCCN1C(=O)c2cccc([N+](=O)[O-])c2C1=O	20.6%	7.2%	15.6%	20.9%	15.2%	20.6%
COc1ccc(C2CC(c3cc(C)ccc3O)=NC(N)=N2)cc1 (configuration not stated)	19.6%	12.8%	15.8%	13.2%	13.4%	23.4%
COC(=O)c1ccccc1N=CCC(C)CCCC(C)(C)O (configuration not stated)	-10.4%	4.4%	26.4%	-8.4%	0.1%	-5.05%
c1ccc(-c2ccc(N=NN3CCCC3)cc2)cc1	0.75%	-5.6%	14.3%	6.4%	-6.15%	8.1%
CCC/C(CC)=N\Nc1ccc([N+](=O)[O-])cc1[N+](=O)[O-]	-6.9%	9.4%	-2.35%	30.9%	12.9%	-4.1%
O=[N+]([O-])c1ccc(Cl)c(OCCBr)c1	0%	3.15%	-2.05%	1.15%	31.9%	9%

Structure (SMILES)	growth inhibition [1]	growth inhibition [2]	growth inhibition [3]	growth inhibition [4]	growth inhibition [5]	growth inhibition [6]
COc1ccc(C2=Nc3ccccc3NC(=O)C2)cc1	-10.2%	-20.9%	-12.6%	11.4%	-17.1%	-19.9%
COC(=O)CCCN1C(=O)c2ccccc2C1=O	-8.15%	-12.7%	-20.8%	-69.8%	5.6%	-3.95%
CCOC(=O)C(/C=N/Nc1ccc([N+](=O)[O-])cc1[N+](=O)[O-])Oc1cccc(OC)c1 (configuration not stated)	-8.85%	-8.4%	-19.8%	-15.1%	-8.75%	-1.55%
Clc1ccc(CSc2cnnc(SCc3ccc(Cl)cc3)c2SCc2ccc(Cl)cc2)cc1	-11.4%	15.2%	-10.9%	-60%	-3.75%	-30.4%
Nc1cn(Cc2ccccc2)c(=O)n(Cc2ccccc2)c1=O	-1.85%	-7.85%	-9.5%	-57.5%	8.95%	-23.6%
CC(=O)C1CCC(CCCC(C)C)CC1 (configuration not stated)	13.9%	-2.4%	-2.75%	-10.4%	2.4%	6.2%
CC1([N+](=O)[O-])COC2(CCCCC2)OC1	18.2%	9.75%	-6.1%	-22.1%	4.3%	24.2%
c1ccc(C(c2ccccc2)c2ccccc2)cc1	-20.6%	-20.4%	-16.1%	-10.3%	-8.7%	-23.6%
CC(C)(C)N(OC(=O)c1ccc(C#N)cc1)c1ccccc1	15.4%	11.6%	3.55%	7.75%	4.2%	3.35%
O=C1c2ccccc2CCC12OC2c1ccncc1 (configuration not stated)	12.1%	27.1%	25%	6.75%	39.4%	29.6%
Nc1nc(-c2ccccc2)ns1	4.9%	-44.1%	1.4%	8.4%	-17.8%	-2.3%
C=C1C2C[C@@H]3OC4CC5O[C@]6(CC5OC4C(C)C3OC(=O)CC3CC[C@@H]4OC5C7OC8C[C@](CCC9CC(=C)[C@H](CCC(C[C@H]1C)O2)O9)(OC7C4O3)O[C@@H]85)C[C@@H]1O[C@@]2(CC(C)[C@@H]3OC(CC(=O)CCO)C(O)C[C@@H]3O2)CC(C)[C@@H]1O6 (some centres not stated)	84.5% (active)	88.5% (active)	88.6% (active)	84.5% (active)	87.5% (active)	87.3% (active)
CC(=O)OCC1OC(n2cnc([N+](=O)[O-])c2C#N)C(OC(C)=O)C1OC(C)=O (configuration not stated)	28.6%	14.7%	22.3%	30.1%	3.45%	34.3%
CN(C)CCCC1(O)c2ccccc2Sc2cc(Cl)ccc21 (configuration not stated)	12.9%	12.9%	17.9%	18.6%	12.7%	25.9%
CCN(CC)CCN1CC(=O)N2Cc3ccccc3CN2C(=O)C1	-0.7%	-4.45%	0.6%	10.4%	4.45%	5.9%
OCCN(CCO)c1ccc(-n2cnc3c(=S)nc[nH]c32)cc1	-3.1%	-3%	5.55%	-43.8%	8.35%	-4.15%
ClC(Cl)C1OCCCO1	-32.4%	-17.4%	-23.2%	-41.1%	12.2%	-8.25%
CC(C)CCOC(=S)S	35.2%	17.9%	-22.6%	-5.8%	34.2%	-38.4%
